Screens: PubChem BioAssay, several laboratories
CHT PAM: allosteric activators of human choline transporter CHT; Q9GZV3; CHT-expressing cells, membrane potential dye, choline EC20; stronger effect = higher value; LV-AA mutant CHT in HEK293 cells; B-score at 10 µM; 310,000 compounds, 0.49% hits; AID 488977;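 active means initial fluorescence not abnormally high and integrated response B-score, plate-corrected, over 3 SD above library mean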
Target sequence (Q9GZV3 whole entry, looked up): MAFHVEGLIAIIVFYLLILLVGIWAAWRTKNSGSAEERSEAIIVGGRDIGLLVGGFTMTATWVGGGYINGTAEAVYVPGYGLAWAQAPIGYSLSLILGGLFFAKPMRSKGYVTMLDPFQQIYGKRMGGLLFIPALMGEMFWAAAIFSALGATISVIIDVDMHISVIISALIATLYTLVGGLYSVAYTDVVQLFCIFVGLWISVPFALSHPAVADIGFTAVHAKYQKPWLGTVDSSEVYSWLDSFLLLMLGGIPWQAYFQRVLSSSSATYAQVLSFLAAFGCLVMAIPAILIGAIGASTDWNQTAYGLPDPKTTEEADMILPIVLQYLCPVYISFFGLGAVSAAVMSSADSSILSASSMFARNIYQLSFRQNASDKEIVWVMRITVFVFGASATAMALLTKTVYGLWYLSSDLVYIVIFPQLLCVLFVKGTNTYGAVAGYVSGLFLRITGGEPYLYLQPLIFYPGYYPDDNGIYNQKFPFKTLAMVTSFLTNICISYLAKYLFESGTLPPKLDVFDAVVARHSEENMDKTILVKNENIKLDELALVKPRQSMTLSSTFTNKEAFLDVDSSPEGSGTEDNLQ
MEKK3 PB1 HTS: raises or lowers MEK5 binding to the human MEKK3 PB1 domain; bead-based flow cytometry, Alexa488-MEK5 binding to MEKK3; actives lie on both sides; 0 = blocked by unlabeled MEK5, 100 = vehicle; binding response (% of control), % at 10 µM; 290,000 compounds, 1.4% hits; AID 1529;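 active means binding response more than 3 SD above or below the average of its plate-row segment, actives on both sides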;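 further: Alexa488 bead fluorescence after subtracting the streptavidin-only scavenger bead signal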
MEKK2mut PB1 HTS: signal of MEK5 binding to mutant human MEKK2 PB1 domain; bead flow cytometry, Alexa488-MEK5 binding to MEKK2 mutant; percent response, % at 10 µM; 290,000 compounds, 0.35% hits; in the data active means percent response above about 24%, passing the limit was not always enough
SUMO Mot1 rescue: inhibitors of SUMOylation pathway: yeast Mot1-301 growth rescue; S. cerevisiae Mot1-301 growth rescue, ATP luminescence, 38.5C; percent above DMSO median, 100 means doubled; growth rescue, % at 18.8 µM; 320,000 compounds, 1% hits; AID 2716;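 active means every valid replicate shows activation above 250% relative to neutral control wells; inactive means the rest, any valid replicate at or below 250%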
CHT block: inhibits the human high affinity choline transporter. 310,000 compounds, 0.86% hits. B-score at 10 µM. Q9GZV3. CHT-expressing cells, membrane potential dye, choline response; stronger effect = lower value;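 active means B-score over 3 SD under the library average, and starting fluorescence ratio not unusually high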;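 further: choline stimulus applied at its EC90 after an EC20 pre-addition; B-score computed on integrated fluorescence ratio after choline addition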
MEKK2 WT-MEK5: raises or lowers MEK5 binding to wildtype human MEKK2 PB1 domain | Q9Y2U5 | bead flow cytometry, Alexa488-MEK5 binding to MEKK2 WT; actives lie on both sides | binding response (% of control), % at 10 µM | 290,000 compounds, 1.1% hits | AID 1531; in the data active means binding response below about 67% or above about 130%
MEKK2wt confirm: raises or lowers MEK5 binding to wildtype human MEKK2, retest; shares compounds with MEKK3 PB1 HTS; 5,900 compounds, 2.4% hits; binding response (% of control), % at 10 µM; bead flow cytometry, Alexa488-MEK5 binding to MEKK2 WT; actives lie on both sides; in the data active means binding response below about 16% or above about 210%; inactive means in between
MEKK2mut-MEK5: signal of MEK5 binding to mutant human MEKK2, retest. AID 1893. 5,900 compounds, 2% hits. shares compounds with MEKK3 PB1 HTS. percent response, % at 10 µM. bead flow cytometry, Alexa488-MEK5 binding to MEKK2 mutant; in the data active means percent response mostly above about 71%, no sharp cut-off; inactive means mostly below about 38%;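 further: higher means compound restores mutant binding toward wildtype level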
MEKK3 confirm: MEKK3-MEK5 PB1 inhibition, single concentration confirmation. shares compounds with MEKK3 PB1 HTS. bead flow cytometry, Alexa488-MEK5 binding to MEKK3; stronger effect = lower value. binding response (% of control), % at 10 µM. 5,900 compounds, 1.8% hits. AID 1894;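 active means binding response below 72% of control, or above a set upper limit, though filed actives all read lower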
Large screens that a line does not name were inactive (follow-up assays come after a bar, where shown); [ ] = another dose, or the depositor's remark. Most compounds without a hit are left out; they make up all but 4.1% or so of the library.

CN1CCN(Cc2cc(Cl)c3cccnc3c2OC(=O)c2cccs2)CC1	MEKK3 PB1 HTS 72.0[inhibitor] | MEKK2wt confirm inactive | MEKK2mut-MEK5 inactive | MEKK3 confirm inactive
CSc1ccccc1NC(=O)CN1CC(C)OC(C)C1 (stereo not drawn)	MEKK3 PB1 HTS 133 (no result: SUMO Mot1 rescue) | MEKK2wt confirm inactive | MEKK2mut-MEK5 inactive | MEKK3 confirm inactive
COc1ccc(NC(=O)c2sc3ncn(CC(=O)N4CCCCC4)c(=O)c3c2C)cc1OC	none
COc1ccc(NC(=S)NC2CC3CCCC(C2)N3C2CC2)cc1 (stereo not drawn)	MEKK3 PB1 HTS 135 | MEKK2wt confirm inactive | MEKK2mut-MEK5 inactive | MEKK3 confirm inactive
Cc1cc(C2N=C(N)Nc3nc4ccccc4n32)c(C)n1-c1ccccc1Cl (stereo not drawn)	MEKK2mut PB1 HTS 26, MEKK2 WT-MEK5 138 | MEKK2wt confirm inactive | MEKK2mut-MEK5 inactive | MEKK3 confirm inactive
Cc1cc2nncn2c2ccccc12	MEKK3 PB1 HTS 78[inhibitor] | MEKK2wt confirm inactive | MEKK2mut-MEK5 inactive | MEKK3 confirm inactive
CCOc1ccc2c(c1)c(N=NC(=N)N)c(O)n2C	MEKK3 PB1 HTS 128.0 | MEKK2wt confirm inactive | MEKK2mut-MEK5 inactive | MEKK3 confirm inactive
CCC(C)(C)NC(=O)c1cc([N+](=O)[O-])ccc1N1CCOCC1	MEKK3 PB1 HTS 157 | MEKK2wt confirm inactive | MEKK2mut-MEK5 inactive | MEKK3 confirm inactive
CN1CCN(C(=O)/C(=C\c2cccs2)NC(=O)c2ccco2)CC1	MEKK3 PB1 HTS 134 | MEKK2wt confirm inactive | MEKK2mut-MEK5 inactive | MEKK3 confirm inactive
CCc1ccc(/C=C2/SC(=S)N(CCC(=O)Nc3ccc(C(=O)O)cc3)C2=O)cc1	none
COc1cccc(-c2cc(C(=O)Nc3ccc(N(C)C(C)=O)cc3)c3cc(Br)ccc3n2)c1	none (no result: MEKK3 PB1 HTS, MEKK2mut PB1 HTS, MEKK2 WT-MEK5)
CC(=O)N(Cc1c(C#N)c2ccccc2n1C)c1ccccc1	none
COc1ccc(-n2c(O)c(C=Nc3ccccc3)c3ccccc3c2=O)cc1	none
COc1ccc(-c2nnn(CC(=O)NC3CCCc4ccccc43)n2)cc1OC (stereo not drawn)	MEKK3 PB1 HTS 122 | MEKK2wt confirm inactive | MEKK2mut-MEK5 inactive | MEKK3 confirm inactive
CCOC(=O)c1sc2ncc([N+](=O)[O-])cc2c1N	none
Cn1cc(CNCc2cn(C)nc2-c2ccc(C3CCCCC3)cc2)cn1	MEKK2mut PB1 HTS 74, MEKK2 WT-MEK5 205 | MEKK2wt confirm inactive | MEKK2mut-MEK5 inactive | MEKK3 confirm inactive
OC(CNCC1CCCO1)Cn1c2ccc(Cl)cc2c2cc(Cl)ccc21 (stereo not drawn)	MEKK2 WT-MEK5 187 | MEKK2wt confirm inactive | MEKK2mut-MEK5 inactive | MEKK3 confirm inactive
Cc1ccc2[nH]c(C(=O)NCCN3CCCC3)cc2c1	MEKK2 WT-MEK5 137 | MEKK2wt confirm inactive | MEKK2mut-MEK5 inactive | MEKK3 confirm inactive
COC(=O)Cc1cc(=O)n(-c2nc3ccccc3[nH]2)[nH]1	MEKK3 PB1 HTS 73[inhibitor] | MEKK2wt confirm inactive | MEKK2mut-MEK5 inactive | MEKK3 confirm inactive
O=C(N1CCCCC1)N1CCC(c2nc3ccccc3[nH]2)CC1	MEKK3 PB1 HTS 1.0[inhibitor], MEKK2 WT-MEK5 2.0[inhibitor] | MEKK2wt confirm inactive | MEKK2mut-MEK5 inactive | MEKK3 confirm inactive
O=C(c1ccc(Cl)cc1)N(Cc1ccco1)C1CCS(=O)(=O)C1 (stereo not drawn)	MEKK3 PB1 HTS 2.0[inhibitor], MEKK2 WT-MEK5 1.0[inhibitor] | MEKK2wt confirm inactive | MEKK2mut-MEK5 inactive | MEKK3 confirm inactive
COc1cccc(S(=O)(=O)NC2CCN(C#N)C2)c1 (stereo not drawn)	none (no result: CHT PAM, MEKK3 PB1 HTS, MEKK2mut PB1 HTS, CHT block, MEKK2 WT-MEK5)
O=C(c1ccco1)N1CCN(CC(O)Cn2c3ccccc3c3ccccc32)CC1 (stereo not drawn)	MEKK3 PB1 HTS 129.0 | MEKK2wt confirm inactive | MEKK2mut-MEK5 inactive | MEKK3 confirm inactive
COc1ccc(CSC(=N)N)cc1[N+](=O)[O-]	none
COc1cccc(-c2nc(CS(=O)CC(=O)NC3CCCCC3)c(C)o2)c1 (stereo not drawn)	none
CCN1CCC(C(N)=O)CC1	MEKK3 PB1 HTS 0.0[inhibitor], MEKK2 WT-MEK5 0.0[inhibitor] | MEKK2wt confirm inactive | MEKK2mut-MEK5 inactive | MEKK3 confirm inactive
CS(=O)(=O)Nc1ccc(C2=NN(S(C)(=O)=O)C(c3ccc4nccnc4c3)C2)cc1 (stereo not drawn)	MEKK3 PB1 HTS 3.0[inhibitor] (no result: MEKK2mut PB1 HTS, MEKK2 WT-MEK5) | MEKK2wt confirm inactive | MEKK2mut-MEK5 inactive | MEKK3 confirm inactive
CCN1CCN(c2nc(-c3ccccc3)nc3ccccc23)CC1	MEKK3 PB1 HTS 142 | MEKK2wt confirm inactive | MEKK2mut-MEK5 inactive | MEKK3 confirm inactive
CN(C)CCOC(=O)c1sc2ccccc2c1Cl	none (no result: SUMO Mot1 rescue)
CCC(=O)O[C@]1(C(=O)SCF)[C@H](C)C[C@H]2[C@@H]3C[C@H](F)C4=CC(=O)C=C[C@]4(C)[C@@]3(F)[C@@H](O)C[C@@]21C	none
O=C(CCc1nc(-c2ccccc2F)no1)NC1CCN(Cc2ccccc2)CC1	MEKK2mut PB1 HTS 24 | MEKK2wt confirm inactive | MEKK2mut-MEK5 inactive | MEKK3 confirm inactive
Cc1noc(C)c1NC(=O)Nc1cccc2c1O[C@H](CN(C)C(=O)NC1CCCCC1)[C@@H](C)CN([C@H](C)CO)C2=O	none (no result: CHT PAM, MEKK3 PB1 HTS, MEKK2mut PB1 HTS, CHT block, MEKK2 WT-MEK5)
Cc1noc2ncnc(Sc3ccc(Cl)cc3)c12	SUMO Mot1 rescue 323.5
CC(C(=O)Nc1ccc(O)cc1C(=O)O)N1C(=O)/C(=C\c2cccs2)SC1=S (stereo not drawn)	none
COc1cc(CCCN2CCNC[C@@H]2Cc2ccccc2)cc(OC)c1OC	none (no result: MEKK3 PB1 HTS, MEKK2mut PB1 HTS, MEKK2 WT-MEK5)
Cc1onc(-c2ccc(Cl)cc2)c1-c1ccnn1S(=O)(=O)c1cccc(C(F)(F)F)c1	none
COC(=O)[C@H](C)NC(=O)Nc1ccc(S(N)(=O)=O)cc1	none
C[C@@H]1[C@H]2[C@@H](O[C@@H]3O[C@H](CO)[C@@H](O)[C@H](O)[C@H]3O)OC=C(C(=O)O)[C@H]2C[C@@H]1O	none (no result: MEKK3 PB1 HTS, MEKK2mut PB1 HTS, MEKK2 WT-MEK5)
CCN1CCN(c2sc(S(C)(=O)=O)nc2S(=O)(=O)c2ccc(C)cc2)CC1	none
CNS(=O)(=O)c1cn(CC(=O)NCc2ccc(OC)cc2)cc1S(=O)(=O)NC	none
COC(=O)c1cccc(N(C(=O)c2cnccn2)C(C(=O)NC2CCCCC2)c2cn(C)nc2C)c1 (stereo not drawn)	MEKK3 PB1 HTS 46[inhibitor] | MEKK2wt confirm inactive | MEKK2mut-MEK5 inactive | MEKK3 confirm inactive
O=C(/C(=N\Nc1ccccc1)Sc1nnnn1-c1ccccc1)c1ccccc1	MEKK3 PB1 HTS 138 | MEKK2wt confirm inactive | MEKK2mut-MEK5 inactive | MEKK3 confirm inactive
Cc1ccsc1/C=C/C1=Cc2c(sc(NC(=O)CSc3n[nH]c(N)n3)c2C#N)C(C)(C)C1	none
